# According to PubChem BioAssay (NCATS):
# A number with no mark means an inactive call. Inconclusive results are not listed. Activity calls are given as the source filed them. Unless noted, calls come from the whole dose curve; as a rule, active = well fitted curve in either direction with a large enough effect (not every such curve was filed as active); inconclusive = small, poorly fitted or top-dose-only effect, or another doubt; inactive = flat fitted curve, though single readings scatter.
# How the values were obtained:
# [1] = AP1 Signaling Pathway (AID 357); conditions: ME-180 AP-1-bla reporter, EGF-induced, beta-lactamase ratio, 5 h; at 17.2 µM (top of the series) unless noted;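 note: ME-180 reporter cells stimulated with EGF at its EC50 level; % is set by controls: 0 for no effect and ±100 for the full control effect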
# Method in brief: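 Titration-series screen for positive or negative modulators of EC50 EGF-induced signaling in ME-180 cells carrying an AP-1-driven beta-lactamase reporter. After 5 hours at 37 degrees Celsius, CCF4 460nm/530nm emission ratio gave %Activity; AC50 values derived.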
# [2] = NFAT Signaling Pathway (AID 444); conditions: Jurkat NFAT-bla M1, carbachol, beta-lactamase ratio, 5 h; at 17.2 µM (top of the series) unless noted;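 note: carbachol stimulus at about its EC50 of 1 µM final; % is set by controls: 0 for no effect and ±100 for the full control effect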
# Method in brief: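 Read-out: CCF4 FRET ratio (460 nm/530 nm) after 1 h RT dye loading, used for %activity and AC50 from titration series. Cells: Jurkat NFAT-β-lactamase/M1 line, treated with compound plus 1 uM carbachol for 5 h, 37 °C.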
# [3] = Stat Signaling Pathway (AID 446); conditions: ME-180 SIE beta-lactamase reporter, IL-6 stimulated, 5 h; at 17.2 µM (top of the series) unless noted;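 note: ME-180 cervical cancer cells given 40 pM IL-6 alongside compound; SIE-controlled beta-lactamase reporter measured as 460/530 nm FRET emission ratio; % is set by controls: 0 for no effect and ±100 for the full control effect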
# Method in brief: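 ME-180 SIE-bla cells; overnight plating; cpd + IL-6 40 pM, 5 h, 37 C; LiveBLAzer 2.5 h RT; 460/530 nm emission ratio. Normalized to 300 pM IL-6 and 125 nM JAK inhibitor controls.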
# [4] = molecular target: Glucocorticoid receptor (Homo sapiens) (UniProt P04150); test: GR-GFP Redistribution (AID 450;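 active = compounds whose dose series gives a full or clear partial fitted curve of increased nuclear translocation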; note: potency is the fitted concentration of half-maximal effect)
# Chain of Glucocorticoid receptor (Homo sapiens) (P04150 whole entry, looked up): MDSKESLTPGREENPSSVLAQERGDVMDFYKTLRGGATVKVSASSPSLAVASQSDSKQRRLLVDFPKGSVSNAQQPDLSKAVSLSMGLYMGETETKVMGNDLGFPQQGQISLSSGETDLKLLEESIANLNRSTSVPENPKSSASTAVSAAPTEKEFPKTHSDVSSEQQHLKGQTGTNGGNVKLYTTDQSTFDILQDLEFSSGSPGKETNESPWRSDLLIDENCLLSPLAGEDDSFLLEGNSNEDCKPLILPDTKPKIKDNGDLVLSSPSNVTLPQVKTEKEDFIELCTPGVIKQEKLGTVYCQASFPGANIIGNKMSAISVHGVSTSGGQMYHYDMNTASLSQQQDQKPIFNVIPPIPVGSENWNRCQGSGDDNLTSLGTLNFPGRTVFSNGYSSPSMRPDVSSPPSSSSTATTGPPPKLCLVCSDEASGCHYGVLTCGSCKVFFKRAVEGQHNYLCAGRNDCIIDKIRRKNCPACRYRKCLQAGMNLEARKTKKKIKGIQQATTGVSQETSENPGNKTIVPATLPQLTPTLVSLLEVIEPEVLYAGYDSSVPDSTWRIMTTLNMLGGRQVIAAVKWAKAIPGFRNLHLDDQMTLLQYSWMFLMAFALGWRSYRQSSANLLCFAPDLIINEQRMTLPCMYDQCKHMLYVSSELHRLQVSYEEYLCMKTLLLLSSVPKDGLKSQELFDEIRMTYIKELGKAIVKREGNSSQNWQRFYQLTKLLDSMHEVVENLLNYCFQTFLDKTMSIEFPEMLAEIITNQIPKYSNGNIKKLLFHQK
Compound,"activity change, negative = inhibition [1]","activity change, negative = inhibition [2] [%]","activity, negative = inhibition [3] [%]",Potency [4] [µM]
COCc1[nH]nc2c1C(c1ccccc1OC)C(C#N)=C(N)O2 (centres undefined),-14.7%,-26.9,-17.1,> 20.6
CCNc1sc(C(=O)c2cccs2)c(N)c1C#N,-8.55%,20.9,-7.29,> 20.6
COc1ccccc1Nc1ncnc2c1cnn2-c1cccc(C)c1,-28.5%,-14.7,-6.58,> 20.6
Cc1nc(SCC(=O)Nc2ccc3c(c2)OCO3)c(C#N)c2c1CCCC2,-14.5%,-1.28,-15.4,> 20.6
COc1cccc(C2C(C(=O)c3cccs3)=C(O)C(=O)N2c2cc(C)on2)c1 (centres undefined),-6.29%,16.2,-7.97,> 20.6
Cc1cc2c(C)nc(Cc3ccccc3)nc2o1,-3.87%,-3.38,5.35,> 20.6
CCCCc1nc2sc3c(c2c(=O)[nH]1)CCC3,-16.9%,-7.93,-2.54,> 20.6
O=c1[nH]c(CN(CCO)CCO)nc2c1C1(CCCCC1)Cc1ccccc1-2,8.29%,6.88,-8.23,> 20.6
CCOC(=O)C1CCCN(c2nc3ccccc3nc2C(C#N)C(=O)OC(C)COC)C1 (centres undefined),-5.69%,-5.6,-14.5,> 20.6
Cn1c(OCc2ccc3c(c2)OCO3)nc2c1c(=O)n(Cc1cccc(Cl)c1)c(=O)n2C,-15.5%,1.55,-6.64,> 20.6
Cc1cc2c(c(=O)n1Cc1cccnc1)C(c1ccccc1)C(C#N)=C(N)O2 (centres undefined),-14.1%,3.75,-17,> 20.6
CCN(CC)CCCN1C(=O)C(=O)/C(=C(/O)c2ccc(OC)cc2)C1c1ccco1 (centres undefined),9.88%,-12.1,10.8,> 20.6
c1ccc(OCc2nn3c(C4CCCCC4)nnc3s2)cc1,-8.37%,0.0415,8.07,> 20.6
COc1ccc(C2C(C#N)=C(C)NC3=C2C(=O)c2ccccc23)cc1 (centres undefined),-6.13%,-27.8,-7.06,> 20.6
COc1ccc(C(=O)NCCCCCC(=O)O)cc1OC,5.18%,-3.46,2.88,> 20.6
Cc1ccc(C(=O)/C=C/Nc2ccccn2)cc1,11%,23.5,-4.63,> 20.6
CCOC(=O)c1ccccc1OCc1cc(/C=N/n2cncn2)ccc1OC,-21.7%,8.94,-6.04,> 20.6
O=c1oc2c(CN3CCCCC3)c(O)ccc2c2c1CCCCC2,2.02%,-25.5,9.48,> 20.6
O=C1NC(c2cccs2)Nc2ccccc21 (centres undefined),-27%,-4.93,-4.53,> 20.6
Cc1cc(N2C(=O)C(=O)/C(=C(/O)c3ccc(F)cc3)C2c2cccc(Br)c2)no1 (centres undefined),-7.98%,2.37,-29.1,> 20.6
COC(=O)c1ccc(C2/C(=C(\O)c3cccc(OC)c3)C(=O)C(=O)N2CCCN2CCOCC2)cc1 (centres undefined),3.85%,-2.61,15.2,> 20.6
CCOC(=O)C1=C(C(C)=O)C(c2cccnc2)C(C#N)=C(N)O1 (centres undefined),29.3%,-19,-12.3,> 20.6
COc1cc(=O)n2c(-c3ccccc3)csc2n1,6.57%,0.0134,8.66,> 20.6
CN(C)CCNc1nc(-c2ccco2)c2c(c1C#N)CC(C)(C)OC2,9.95%,-23,12.9,> 20.6
O=C1c2ccccc2C(=O)N1c1ncccn1,6.61%,-3.61,9.87,> 20.6
Cc1ccc(C2/C(=C(\O)c3cnn(-c4ccccc4)c3C)C(=O)C(=O)N2CCN(C)C)o1 (centres undefined),-6.2%,-12.1,4.22,> 20.6

Compound,"activity change, negative = inhibition [1]","activity change, negative = inhibition [2] [%]","activity, negative = inhibition [3] [%]",Potency [4] [µM]
c1cncc(-c2nnc3sc(C4CCCCC4)nn23)c1,-18.8%,-20,-1.41,> 20.6
O=C(C/C(=N/O)c1ccccc1O)C(F)F,15.8%,0.0588,3.52,> 20.6
O=C(CCC1CCCC1)N1CCC(N2CCN(c3ccccc3)CC2)CC1,-5.6%,-29.5,9.85,> 20.6
CCC(=O)Nc1nc2ccccc2n1CCN(C)C,3.29%,-7.56,10.7,> 20.6
O=C(Nc1ccccn1)NC(C(F)(F)F)C(F)(F)F,-3.59%,6.68,-3.68,> 20.6
CCC1SC(N)=NC1=O (centres undefined),2.7%,-3.13,-1.83,> 20.6
COc1ccc(/C(O)=C2\C(=O)C(=O)N(c3cc(C)on3)C2c2cccc(OC)c2OC)cc1C (centres undefined),-5.37%,6.15,-17.9,> 20.6
COC(=O)c1ccc(OC(=O)c2ccc(OC)c(OC)c2)c(OC)c1,-0.243%,-10.5,-2.16,> 20.6
CCOC(=O)c1ccc(NC(=O)COc2ccccc2OC)cc1,-16.3%,0.388,2.17,> 20.6
CC1(C)CC(N(Cc2ccco2)C(=O)Cc2ccccc2)CCO1 (centres undefined),-1.99%,-3.12,9.62,> 20.6
CC1(C)CC(=O)C(C2=NC(C)(C)Cc3ccccc32)=C(O)C1,2.44%,2.48,0.129,> 20.6
c1ccc(-n2ncc3c(NCC4CCCO4)ncnc32)cc1 (centres undefined),-4.47%,-15.8,2.07,> 20.6
C=C1[C@@H](C)C2[C@H](Cc3ccccc3)NC(=O)[C@]23OC(=O)CC[C@H](O)CCC[C@H](C)C/C=C/[C@H]3[C@@H]1O (some centres undefined),-80.8% (active),-7.27,-14.9,> 20.6
COc1cccc(/C(O)=C2\C(=O)C(=O)N(c3ccccn3)C2c2ccccc2OC)c1 (centres undefined),-8.01%,11.4,1.49,> 20.6
COc1ccc(NC(=O)Nc2cccc(C(=O)N3CCOCC3)c2)cc1OC,3.36%,-1.43,0.00442,> 20.6
CC(Sc1ccc2ccccc2n1)C(=O)O (centres undefined),14.7%,9.86,5.88,> 20.6
Cc1cc2nncn2c(Cc2ccccc2)n1,-3.42%,-3.53,-8.81,> 20.6
COc1ccccc1C1CC(c2ccc(Cl)cc2)Nc2nc(N)nn21 (centres undefined),6.6%,22.1,-2.9,> 20.6
COc1ccc(-c2ncncc2-c2csc(C)n2)c(O)c1,2.87%,-5.52,0.893,> 20.6
CCCSc1nnc2n(Cc3ccccc3)c(=O)c3c4c(sc3n12)CCC4,27.1%,0.0627,-7.18,> 20.6
CC1C[C@@]2(NC(=O)NC2=O)C(C)CN1C (some centres undefined),5.36%,-4.32,5.03,> 20.6
CCOC(=O)c1sc(-n2[nH]c(C)cc2=O)nc1C,-2.34%,8.32,1.64,> 20.6
c1nc(NC2CCCCC2)c2[nH]cnc2n1,-4.39%,2.42,-29.4,> 20.6
Cn1c(=O)c2c(nc(Br)n2CCSc2ncccn2)n(C)c1=O,10.3%,8.82,-0.734,> 20.6
CC(C)c1ccc(O)c(N)c1,-2.33%,12.3,2.34,> 20.6
